# Source: PubChem BioAssay (National Center for Advancing Translational Sciences (NCATS))
# TGFb SMAD3 inh = blocks TGF-b signaling; HepG2 CAGA-GFP TGF-b/SMAD3 reporter, GFP fluorescence, 18 h; TGF-beta stimulated, 500 pg/mL final; Potency, µM (titrated, usually from 46.1 µM), inactives show top-dose activity, negative = inhibition, hits mostly inhibitors; 1.2% of 410,000 active; also: % is scaled to controls: 0 for no effect and ±100 for the full control effect; nearly all actives have a fitted effect of over 65% in size
#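 TGF-beta reporter screen: HEPG2 CAGA-GFP, 1% FBS, 500 pg/mL TGF-beta final, 18 h; per-cell GFP summed per well; curves fitted and categorized by class.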
# ATXN2 expr inh = inhibitors of ATXN2 expression | HEK-293 ATXN2-luciferase reporter, luminescence, 24 h | Potency, µM (titrated, usually from 57 µM), for inactives: at the highest dose activity change, negative = inhibition, actives largely listed as inhibitors | AID 1745845 | 0.72% of 360,000 active; also: % is scaled to controls: 0 for no effect and ±100 for the full control effect; nearly all actives have a fitted effect of over 55% in size
#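 ATXN2-luciferase reporter cells (luciferase flanked by upstream and downstream ATXN2 gene portions) were treated 24 h at 37 °C with compounds at up to 57 uM. SteadyGlo luminescence gave expression; GF-AFC fluorescence gave viability.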
# KB-3-1 cytotox = kills parental KB-3-1 adenocarcinoma cells | KB-3-1 viability, CellTiter-Glo ATP luminescence, 72 h | Potency, µM (top dose mostly 46.1 µM), actives largely listed as cytotoxic | 1.4% of 400,000 active | AID 1347075; also: % is scaled to controls: 0 for no effect and ±100 for the full control effect; nearly all actives have a fitted effect of over 60% in size
#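 Screening of KB-3-1 cells (DMEM, 10% FBS, phenol-red free) ran from lowest to highest compound concentration; after 72 h at 37 °C viability was read luminescently and curves fitted.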
# S2 tox = cell viability loss in ATXN counter-screen; S2 cells (HEK-293 line with an ATXN2-luciferase reporter) viability, CellTiter-Fluor protease fluorescence, 24 h; Potency, µM (titrated, usually from 56.7 µM), actives largely listed as cytotoxic; 0.49% of 400,000 active; also: nearly all actives have a fitted effect of over 40% in size
# KB-V1 cytotox = kills drug-selected multidrug resistant KB-V1 cells; KB-V1 MDR cells viability, CellTiter-Glo, 72 h; Potency, µM (top dose mostly 46.1 µM), most hits filed as cytotoxic; 3.4% of 400,000 active; AID 1347076; also: % is scaled to controls: 0 for no effect and ±100 for the full control effect; nearly all actives have a fitted effect of over 60% in size
#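 qHTS viability screen in drug-selected KB-V1 MDR cells: 72 h compound treatment at 37 degrees C, ATP luminescence end point.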
# HepG2 viability = kills HepG2 cells in TGF-b inhibitor counter-screen. HepG2 CAGA-GFP viability, ATP luminescence, 18 h. 0.76% of 410,000 active. Potency, µM (highest dose often 46.1 µM), without a hit: at the top dose activity change, negative = cytotoxicity, most hits filed as cytotoxic
#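 CellTiter-Glo luminescence gave cytotoxicity after 18 hours at 37 degrees C. The cells were HepG2 CAGA-GFP in 1% FBS DMEM, stimulated with 500 pg/mL TGF-beta after compound addition. %Activity was normalised to no-cell wells (complete cell-killing) and DMSO (no toxicity), and curves were fitted and classified.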
# The depositor's hits bear a star; i = inactive; ? = inconclusive; · = no result shown; ! = a repeat was not active. This is a sample that favours compounds with a hit; in the whole collection about 5.9% have one here. Calls follow the shape of the dose curve; as a rule, active = well fitted curve in the direction sought with a large enough effect; inconclusive = small, poorly fitted or top-dose-only effect, or another doubt; inactive = no such curve, though single readings can be large; an effect the other way counts as inactive or inconclusive. Potency is read from the fitted curve at half-maximal effect.
SMILES,TGFb SMAD3 inh,ATXN2 expr inh,KB-3-1 cytotox,S2 tox,KB-V1 cytotox,HepG2 viability
CNC(=O)c1ccc(Nc2nnc(-c3ccc(C)c(S(=O)(=O)N4CCOCC4)c3)c3ccccc23)cc1,3%,12%,i,i,i,-25%
CC(C)(C)OC(=O)Nc1ccc(-c2cc(C(=O)NCCCCCCC(=O)NO)no2)cc1,·,39%,·,·,·,·
O=C(CCc1ccccc1)Nc1ccncc1,-29%,2%,?,i,?,-10%
CCc1cccc(C)c1NC(=O)Cn1ccn(-c2ccc(F)cc2)c(=O)c1=O,-7%,·,·,·,·,-9%
CCOC(=O)C1CCCN(C(=O)c2cccc(NC(=O)c3nsc4ccccc34)c2)C1 (centres undefined),12%,5%,i,i,i,-6%
O=C(CCN1CCc2ccccc2CC1)c1ccc2c(c1)OCCO2,?,?,i,?,?,1.4µM*
COC(=O)c1sccc1-n1cc2c(c1-c1ccccc1)c(=O)n(C)c(=O)n2C,?,-1%,?,i,i,-11%
COCCNC(=O)CSCc1nc(-c2ccc(SC)cc2)oc1C,15%,0%,?,i,9.2µM*,-8%
CC(C)c1nc(SCC(=O)N2CCCCCC2)c2c(=O)n(C)c(=O)n(C)c2n1,2%,-31%,i,?,?,-1%
COc1cccc(-c2ccc(O)c(CNCc3cccc(OC)c3OC)c2)n1,·,·,·,i,·,·
CCN(Cc1ccccc1)S(=O)(=O)c1ccc(C(=O)N(CCCN(C)C)c2nc3cc(C)cc(C)c3s2)cc1,?,?,?,25µM*,?,i
Cc1ccc(-c2nc(=Nc3c(C)cc(C)cc3C)sn2-c2ccccc2)cc1,5.6µM*,·,?,·,?,-29%
CCN(CC(=O)NC1CCCCCC1)S(=O)(=O)c1ccccc1,?,6%,i,?,i,-12%
COc1cccc(Cc2nc3ccccc3nc2SCC(=O)N2CCN(c3ccccc3)CC2)c1,-2%,·,·,·,·,-20%
CC(NC(=O)C1CCOCC1)c1nnc2n1CCN(Cc1ccc(F)cc1)CC2 (centres undefined),·,·,·,i,·,·
Cc1cc(C(=O)NCc2nnc3n2CCN(Cc2ccc(F)cc2F)CC3)c(C)o1,·,·,·,i,·,·
N#CC1=C(N)NC(=S)C(C(N)=O)C1c1ccc(Cl)cc1Cl (centres undefined),?,?,i,24µM*,?,7.1µM*
COCC(=O)Nc1cc(C(=O)NC2CCc3ccccc32)c2c(c1)nc(-c1ccncc1)n2C (centres undefined),·,·,·,i,·,·
CCCCOc1ccc(C(=O)Nc2ccc3c(c2)CCCN3C(=O)c2cccs2)cc1,-11%,-7%,?,i,?,-43%
COc1ccc(CCNC(=O)C(=O)NCC(c2ccc3c(c2)OCO3)N2CCOCC2)cc1OC (centres undefined),0%,·,·,·,·,-18%
COc1cccc(C(=O)Nc2c3c(nn2-c2ccc(Cl)cc2)CS(=O)(=O)C3)c1,16%,-6%,i,i,i,-11%
COc1cc(C(=O)Nc2ccc3c(c2)CCN3C(C)=O)cc(OC)c1OC,-17%,·,3.3µM*,i,?,27%
Cc1c(C(=O)N(C)Cc2cscn2)sc2ncnc(NC[C@H]3CCc4ccccc4O3)c12,·,·,·,i,·,·
NC(=S)NN=Cc1nccc2c(C(F)(F)C(F)(F)C(F)(F)F)cccc12,1.4µM*,·,?,·,?,-37%
COc1ccc(-c2noc(-c3ccccc3C(=O)N3CCOCC3)n2)cc1,-14%,-4%,i,i,9.2µM*,-20%
SMILES,TGFb SMAD3 inh,ATXN2 expr inh,KB-3-1 cytotox,S2 tox,KB-V1 cytotox,HepG2 viability
Oc1ccc(Br)c(CN2CCN(c3ncc(Cc4ccccc4)cn3)CC2)c1,·,·,21µM*,·,18µM*,·
Cc1cc(C)n2nc(-c3cccnc3)nc2n1,?,6%,i,i,?,2%
Cc1cc2c(cc1S(=O)(=O)N(CCO)Cc1ccccc1)OCC(=O)N2,-10%,·,i,·,?,0%
CCOC(=O)N1CCN(S(=O)(=O)c2ccc(F)c(C(=O)Nc3cc(C)cc(C)c3)c2)CC1,1%,-9%,i,i,i,0%
O=S(=O)(Nc1cc(F)ccc1F)c1ccc2[nH]c3c(c2c1)CCCCC3,?,?,i,?,i,11µM*
COc1ccc(-c2c[n+]3c(n2-c2ccc(C)cc2)CCCCC3)cc1,?,?,1.8µM*,?,?,-25%
O=CN(Cc1ccccc1)c1cc([N+](=O)[O-])ccc1OCc1ccccc1,4%,12%,i,?,5.8µM*,0%
CC(CNC(=O)C1CCN(C(=O)c2cc3sccc3n2C)CC1)c1ccccc1 (centres undefined),-22%,·,i,·,i,-31%
CN(C)CCCOc1ccc2c(c1)Sc1ccccc1CC2=O,-1%,-5%,i,i,10µM*,3%
CC1=NN(C(N)=S)C(=O)C1N=Nc1ccc(S(N)(=O)=O)cc1 (centres undefined),-1%,·,i,i,i,-15%
CC(=O)Nc1ccc(NC(=O)Cc2ccc(-c3ccccc3)cc2)cc1,14%,·,i,i,i,22%
Cc1cc2nc(SCCOC(=O)Nc3ccccc3)nc(C)c2cc1C,-21%,10%,i,i,21µM*,0%
COc1ccc(C(=O)NCC(c2ccco2)S(=O)(=O)c2cccs2)cc1OC (centres undefined),-4%,·,i,·,i,-26%
COc1ccccc1NC(=O)CSc1nnc2c(n1)[nH]c1ccccc12,2%,3%,i,?,12µM*,-16%
O=C1CCN(Cc2ccccc2)CCN1[C@H](CSc1ccccc1)Cc1ccccc1,-26%,-7%,?,i,15µM*!,-27%
COc1ccc(NC(=O)CN(C)C(=O)c2c(C)nn(Cc3ccccc3)c2C)cc1,22%,7%,i,i,i,-6%
FC(F)(F)c1ccc(CN2C[C@@H]3C(c4ccc(Cl)nc4)C4(c5cccnc5)CC3(C4)[C@H]2c2ccccc2)cc1 (some centres undefined),?,-24%,15µM*,?,?,-29%
COc1ccc(S(=O)(=O)Nc2ccc3c(c2)N(C(C)=O)CCC3)cc1F,-47%,·,·,·,·,-21%
Cc1noc(C)c1COc1ccc(C(=O)N2CCN(S(=O)(=O)c3ccc(F)cc3)CC2)cc1,-10%,4%,i,i,8.2µM*,-3%
